PubChem BioAssay (NCATS)
Results filed as inconclusive are left out. Unmarked numbers belong to inactive results. Calls of active or inactive are those of the source. Calls follow the shape of the dose curve; as a rule, active = well fitted inhibition curve with a large enough effect; inconclusive = small, poorly fitted or top-dose-only effect; inactive = flat fitted curve, though single readings scatter.

What follows are compounds tested on MCC-26 (assay: qHTS assay to identify novel small-molecules to repurpose for Merkel cell carcinoma treatment (AID 1296009; also: nearly all actives have a fitted effect of over 60% in size)). Settings: MCC and control cell lines, CellTiter-Glo viability, 72 h; series mostly up to 46 µM; activity change, negative = cytotoxicity: at the top concentration.
Description: MCC is a rare and aggressive neuroendocrine skin cancer with limited treatment options. Approximately 80% of MCCs have the Merkel cell polyomavirus (MCPyV) DNA integrated into the host genome (virus-positive: VP-MCC) and viral oncogenes drive oncogenesis. The remaining MCCs are virus-negative (VN-MCC) and are caused by UV mutagenesis. To identify novel treatments for VP-MCC and/or VN-MCC we screened three VP-MCC cell lines (WAGA, MKL-1, MKL-2), three VN-MCC cell lines (MCC-13, MCC-26, UISO), and four immortalized, non-transformed control cell lines (HaCaT, HEK293T, CRL7250, NIH-3T3) against ~2,400 compounds in the NCGC Pharmaceutical Collection (NPC) and ~1,900 compounds in the Mechanism Interrogation PlatE (MiPE). Using cell viability as a readout (CellTiter-Glo assay) we found both overlapping and distinct drugs that can be repurposed for the treatment of VP-MCC and VN-MCC.
A high-throughput screen was conducted in 1536-well white flat bottom plates (Corning) on a Kalypsys robotic system. Cell lines WAGA, MKL-1, MKL-2, MCC-13, MCC-26, UISO, HaCaT, HEK293T, CRL7250, and NIH-3T3 were screened against 2 small molecule annotated drug libraries NPC and MIPE in dose response (8 and 11 pt. respectively) measuring cell viability after 72 hours of incubation. […] A 1,536 pintool (Kalypsys) was used to transfer 23 nL of compound in DMSO to the 1,536-well assay plates. After 72 hr incubation at 37 degree celsius, 2.5 uL of CellTiter-Glo (Promega) was dispensed into each well using a BiorapTR. Plates were incubated at room temperature for 10 min, transferred to a ViewLux (PerkinElmer) and the luminescence was recorded using an exposure time of 2 seconds. Relative luminescence units (RLUs) were normalized to in-plate controls (no cells as a positive (cytotoxicity) control, DMSO as negative control) and the normalized data was processed using NCATS in-house software.
% is scaled to controls: 0 for no effect and ±100 for the full control effect; potency is read from the fitted curve at half-maximal effect.

Row | Structure (SMILES) | activity change, negative = cytotoxicity | Potency
1 | COc1cc2cc(c1Cl)N(C)C(=O)C[C@H](OC(=O)C(C)C)[C@]1(C)O[C@H]1[C@H](C)[C@@H]1C[C@@](O)(NC(=O)O1)[C@H](OC)C=CC=C(C)C2 | -64.1% | –
2 | O=[N+]([O-])c1c2ccccc2cc2ccccc12 | 16.3% [at 92.7 µM] | –
3 | CC(C)Oc1cccc(NC(=O)c2ccccc2C(F)(F)F)c1 | -10.4% [at 92.7 µM] | –
4 | C[C@@H]1[C@H](O)[C@@H](C)C=CC=CCCC=CC=CC=CC=C[C@H](O[C@H]2O[C@@H](C)[C@H](O)[C@@H](N)[C@@H]2O)CC2O[C@](O)(C[C@@H](O)[C@H](O)CC[C@@H](O)C[C@@H](O)C[C@@H](O)CC(=O)O[C@H]1C)C[C@H](O)[C@H]2C(=O)O | -5.86% | –
5 | CCCCCC[C@H]1C(=O)O[C@H](C)[C@H](NC(=O)c2cccc(NC=O)c2O)C(=O)O[C@@H](C)[C@@H]1OC(=O)CC(C)C | -11.2% | –
6 | CC(C)(C)[C@]1(O)C[C@@H]2OC(=O)C[C@@]23C(=O)O[C@@H]2OC(=O)[C@H](O)C213 (stereo not given in full) | -6.39% | –
7 | CCCCCCCCCC(CC)c1ccc(S(=O)(=O)O)cc1 (stereo not given) | -2.03% [at 92.7 µM] | –
8 | Clc1ccccc1C(c1ccccc1)(c1ccccc1)n1cccn1 | -5.54% | –
9 | CC[C@@]1(O)C(=O)OCc2c1cc1n(c2=O)Cc2cc3ccccc3nc2-1 | – | 0.0743 µM (active)
10 | O=S(=O)(c1ccc(Cl)cc1)c1ccc(Cl)cc1 | -11.6% [at 92.7 µM] | –
11 | CC[C@@H](C(N)=O)N1CCCC1=O | -5.4% | –
12 | C#CC1(O)CCC2C3CCC4=CC(=O)CCC4(C)C3CCC21C (stereo not given) | -19.8% | –
13 | CC1(N2CCC(n3c([C@@H]4CCCNC4)nc4ccccc43)CC2)CCCCCCC1 | 0.436% | –
14 | CCOP(=O)(NC(C)C)Oc1ccc(SC)c(C)c1 (stereo not given) | 7.67% [at 92.7 µM] | –
15 | Nc1ccc(Sc2ccc(N)cc2)cc1 | -6.39% [at 92.7 µM] | –
16 | C[C@H]1CCCC=CC2C[C@H](O)C[C@@H]2[C@H](O)C=CC(=O)O1 (stereo not given in full) | -86.5% | –
17 | COC[C@H]1OC(=O)c2coc3c2[C@@]1(C)C1=C(C3=O)[C@@H]2CC[C@H](O)[C@@]2(C)C[C@@H]1OC(C)=O | -5.32% | –
18 | CC(O)=C(C#N)C(=O)Nc1cc(Br)ccc1Br | -0.195% | –
19 | CC(C)N(CCNC(=O)CN1CCCC1=O)C(C)C | -0.684% | –
20 | N=c1c2c(-c3ccccc3)c(-c3ccccc3)n(Cc3ccccc3)c2ncn1C1CCC(O)CC1 (stereo not given) | -13.1% | –

Row | Structure (SMILES) | activity change, negative = cytotoxicity | Potency
21 | C=CCON=C(C[C@H]1O[C@@H]2O[C@]3(C)CC[C@@H]4[C@H](C)CC[C@@H]([C@H]1C)[C@@]24OO3)[C@H]1O[C@@H]2O[C@]3(C)CC[C@H]4[C@H](C)CC[C@@H]([C@@H]1C)[C@@]24OO3 | -0.252% | –
22 | O=C1C(I)=CC(=C(c2cc(I)c(O)c(I)c2)c2ccccc2C(=O)O)C=C1I | 16.2% | –
23 | CC(C)(O)C(=O)Nc1ccc([N+](=O)[O-])c(C(F)(F)F)c1 | -12.8% | –
24 | CCO/N=C(\CC)C1=C(O)CC(c2c(C)cc(C)cc2C)CC1=O (stereo not given) | -0.317% [at 92.7 µM] | –
25 | CCN1C[C@]2(OC(=O)c3ccccc3NC(C)=O)CC[C@H](OC)[C@@]34[C@H]5CC6[C@@H](OC)C[C@](O)(C(C[C@@H]23)[C@@H]14)[C@@]5(O)[C@@H]6OC | -3.98% | –
26 | CCCCCCCCCCCCCCCC[N+](C)(C)C | – | 26.6 µM (active)
27 | CCCC[N+]1(C)[C@H]2CC(OC(=O)[C@H](CO)c3ccccc3)C[C@H]1[C@H]1O[C@H]12 (stereo not given in full) | 4.3% | –
28 | CCOC(=O)c1c(C(C#N)=CN)c2ccc(Cl)c(Cl)c2n1C | -13.3% | –
29 | CO[C@H]1CCC(O[C@H]2C[C@H]([C@]3(C)CC[C@]4(C[C@H](O)[C@@H](C)[C@@H]([C@@H](C)C=C(C)C(=O)[C@H](C)C[C@H](C)C(=O)O)O4)O3)O[C@]3(O[C@@H]([C@H]4O[C@@](O)(CO)[C@H](C)C[C@H]4C)C[C@H]3C)[C@H]2C)O[C@H]1C (stereo not given in full) | -26.4% | –
30 | CC(C)[C@H]1C(=O)N[C@H](CO)Cc2c[nH]c3cccc(c23)N1C | 2.41% | –
31 | CC(C)NCC(O)c1ccc([N+](=O)[O-])cc1 (stereo not given) | -4.53% | –
32 | CCC(=O)OC1CCC2C3CCC4=CC(=O)CC[C@@]4(C)C3CC[C@]12C (stereo not given in full) | 10.1% | –
33 | O=C(Oc1ccc([N+](=O)[O-])cc1)N1CCN(Cc2cccc(Oc3ccccc3)c2)CC1 | 2.85% | –
34 | CCCCC(CC)COC(=O)c1ccccc1C(=O)OCC(CC)CCCC (stereo not given) | 8.36% [at 92.7 µM] | –
35 | CSCC[C@@H](NC(=O)[C@@H](Cc1ccccc1)NC(=O)CNC(=O)CNC(=O)[C@@H](N)Cc1ccc(O)cc1)C(=O)O | 0.601% | –
36 | c1cc2c(cc1[C@H]1OC[C@H]3[C@H]1CO[C@H]3c1ccc3c(c1)OCO3)OCO2 | 1.12% | –
37 | CN1CCN(c2ccc([N+](=O)[O-])c3no[n+]([O-])c23)CC1 | 8.46% | –
38 | C[C@]12Cc3cn[nH]c3C[C@@H]1CC[C@@H]1[C@H]2CC[C@@]2(C)[C@H]1CC[C@]2(C)O | 8.01% | –
39 | Cc1c(C(=O)Nc2cccc(C(F)(F)F)c2)cc(-c2ccccc2)n1CCCN1CCOCC1 | -7.13% | –
40 | O=c1[nH]c2ccccc2n1C1CCN(Cc2ccc(-c3[nH]c4cc5ncnc5cc4nc3-c3ccccc3)cc2)CC1 | -2.88% | –
